Many of the other results were omitted from the sample, so hits are more common in it than they were.
KDM5B inh: Primary screen for KDM5B Histone Demethylases FDH-coupled qHTS; Potency, µM (highest dose often 57.7 µM), most hits filed as inhibitors; KDM5B demethylase, FDH-coupled NADH fluorescence (FDH is formaldehyde dehydrogenase); 220,000 tested, 2.6% active; Lysine-specific demethylase 5B (Homo sapiens), Q9UGL1; active = well fitted inhibition curve with a large enough effect; also: 0% is about no effect; nearly all actives have a fitted effect of over 70% in size
Target sequence (Q9UGL1 whole entry, looked up): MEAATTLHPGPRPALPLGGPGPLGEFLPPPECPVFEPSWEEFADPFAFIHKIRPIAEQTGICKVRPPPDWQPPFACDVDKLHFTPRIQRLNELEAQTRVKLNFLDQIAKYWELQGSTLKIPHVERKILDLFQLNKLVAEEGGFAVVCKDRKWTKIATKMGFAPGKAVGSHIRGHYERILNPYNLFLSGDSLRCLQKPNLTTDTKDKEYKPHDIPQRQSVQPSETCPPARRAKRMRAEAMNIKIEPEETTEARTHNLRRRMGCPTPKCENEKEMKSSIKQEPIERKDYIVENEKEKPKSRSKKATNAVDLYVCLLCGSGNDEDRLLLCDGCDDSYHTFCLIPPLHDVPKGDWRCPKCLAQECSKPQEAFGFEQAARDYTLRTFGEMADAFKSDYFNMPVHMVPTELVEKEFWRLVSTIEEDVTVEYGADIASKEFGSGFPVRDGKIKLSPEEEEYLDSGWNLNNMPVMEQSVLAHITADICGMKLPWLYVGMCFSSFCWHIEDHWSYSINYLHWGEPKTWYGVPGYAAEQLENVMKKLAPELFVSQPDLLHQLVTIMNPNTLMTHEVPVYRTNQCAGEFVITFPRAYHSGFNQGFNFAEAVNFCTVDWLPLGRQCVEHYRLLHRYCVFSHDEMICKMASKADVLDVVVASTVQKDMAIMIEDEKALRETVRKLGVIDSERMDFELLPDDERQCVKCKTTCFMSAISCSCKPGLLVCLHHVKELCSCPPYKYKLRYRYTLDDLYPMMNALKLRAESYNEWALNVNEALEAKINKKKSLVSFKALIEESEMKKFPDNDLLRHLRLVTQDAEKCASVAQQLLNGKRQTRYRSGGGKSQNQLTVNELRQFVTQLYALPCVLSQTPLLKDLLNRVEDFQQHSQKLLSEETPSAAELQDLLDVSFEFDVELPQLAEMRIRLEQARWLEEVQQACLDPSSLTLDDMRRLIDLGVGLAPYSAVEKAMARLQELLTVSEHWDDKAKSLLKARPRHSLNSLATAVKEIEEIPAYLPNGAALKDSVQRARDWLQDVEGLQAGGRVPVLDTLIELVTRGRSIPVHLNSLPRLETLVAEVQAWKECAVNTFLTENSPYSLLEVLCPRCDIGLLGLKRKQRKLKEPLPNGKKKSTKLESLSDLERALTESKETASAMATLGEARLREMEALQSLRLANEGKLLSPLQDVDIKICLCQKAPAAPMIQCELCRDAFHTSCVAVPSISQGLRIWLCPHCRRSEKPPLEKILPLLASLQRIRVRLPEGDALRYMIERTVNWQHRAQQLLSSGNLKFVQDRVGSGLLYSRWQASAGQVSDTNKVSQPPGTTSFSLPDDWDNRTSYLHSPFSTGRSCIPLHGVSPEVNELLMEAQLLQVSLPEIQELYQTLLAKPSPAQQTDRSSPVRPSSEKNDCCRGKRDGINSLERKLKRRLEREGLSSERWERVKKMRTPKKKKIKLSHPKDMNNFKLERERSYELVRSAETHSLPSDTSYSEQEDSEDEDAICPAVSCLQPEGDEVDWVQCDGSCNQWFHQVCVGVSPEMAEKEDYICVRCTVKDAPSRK
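Inhibition is measured as reduced NADH fluorescence generation from FDH coupling to formaldehyde release. Truncated KDM5BΔAP at 200 nM final acts on H3K4me3 peptide (12.5 µM in substrate mix) in pH 7.5 HEPES buffer with Tween-20, 30 min, room temperature.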
Numbers without * were called inactive; i = inactive. Potency is read from the fitted curve at half-maximal effect.

SMILES	KDM5B inh
FC(F)(F)c1ccc(-c2n[nH]c(=S)o2)nc1	i
N#Cc1cc(-n2ccnc2-c2cc3n(n2)CCCNC3)ccc1N1CCCC1	28µM*
C1CCN(c2nc(NNc3nc(N4CCCCC4)nc(N4CCCCC4)n3)nc(N3CCCCC3)n2)CC1	i
c1coc(CN2CC[C@H](c3nnc(-c4ccncc4)o3)C2)c1	i
Cc1oc(-c2cccc(Cl)c2)nc1CN1CCN(C(=O)c2ccco2)CC1	i
CCN(CC)Cc1nnc2cc(-c3nc(-c4ccccc4)no3)ccn12	20µM*
CC(C)(C)c1ccc2c(c1)OCCOCCOc1cc(C(C)(C)C)ccc1OCCOCCO2	i
COc1ccc(-c2cc3c(cn2)CN(Cc2ccccc2)CCN3)cc1OC	32µM*
CCCN1CCCCC12Cc1ccccc1CN(C(=O)CCC(=O)O)C2 (centres undefined)	i
CCCc1ccc(S(=O)(=O)NCC2CCCN2CC)cc1 (centres undefined)	i
Cc1ccc2[nH]c(=O)c(CCC(=O)NC3CCN(Cc4ccccc4)CC3)cc2c1	25µM*
Cc1ccc(-c2cc3c(=O)n(CCNC(=O)Cc4ccsc4)ccn3n2)c(C)c1	i
Cc1nn(CC(=O)N2CCCCCC2)c(=O)c2nc(-c3ccccc3)sc12	32µM*
Oc1ccc(-n2nnnc2SCc2cc(Cl)c3c(c2)OCCCO3)cc1	i
COc1cc(CNC(=O)CCc2ccncc2)ccc1OC1CCCC1	i
Cc1noc(C)c1-c1cc2cc(CN(C)C)oc2c(NCCc2ccccc2)n1	i
CCCCn1nnc(NC(=O)COc2cccc(C)c2)n1	i
Cn1cc(-c2cc(=O)c3ccnc(NC4CCOCC4)c3o2)cn1	i
Cc1c(Cl)cccc1NC(=O)CCNC(=O)CCC(=O)c1cccs1	i
COc1ccc(CNC(=O)c2cc3c(N4CCCC4)nc(C)cn3n2)c(OC)c1	28µM*
Cc1ccc(NC(=O)CSc2ncc(-c3ccc(F)cc3)o2)cc1Cl	i
COc1cccc(/C=C(/SCC(=O)O)c2nc3ccccc3s2)c1	i
Clc1ccccc1C1Cn2nnc(-c3noc(-c4cc(C5CC5)[nH]n4)n3)c2CO1 (centres undefined)	i
COCC1(CNC(=O)c2cccc(OC)c2)C[C@@H](O)[C@@H](O)C1 (some centres undefined)	i
COc1ccc(C(CC(=O)Nc2cccc(-c3ccno3)c2)n2cccc2)cc1 (centres undefined)	i
SMILES	KDM5B inh
N#Cc1ccc(N2CCN(C(=O)CCn3cncn3)CC2=O)cc1	i
CCC(=O)N1CCc2ccc(C(=O)NC3CC3)cc21	i
COc1ccc(N2C(=O)CN(C3CCCCC3)[C@H]3CS(=O)(=O)C[C@H]32)cc1	i
CCOc1ccc(C2Cn3nnc(-c4nc(-c5cccc(Br)c5)no4)c3CO2)cc1 (centres undefined)	i
Cc1cc(C(=O)N2CCN(CC(=O)NC3CC3)CC2)c2ccccc2n1	i
O=C(NCc1ccncc1)c1cc(-c2ccncc2)nc2ccccc12	i
CCNc1ncc(C(=O)NC2CC(c3nnc(CO)n3CC)C2)cn1 (centres undefined)	25µM*
CC(C)CNC(=O)c1ccc2c(c1)NC(C)(COc1ccc3[nH]ccc3c1)CO2 (centres undefined)	32µM*
Nc1cccc(OCC(=O)O)c1	i
O=C(O)CCn1ncc2cc(OCC3CCN(c4ncc(F)cn4)CC3)ccc21	35µM*
COc1ccccc1CN1CCc2nc(C(=O)Nc3nc(C)cs3)oc2CC1	i
Cc1nn(-c2ccccc2)nc1C(=O)N[C@H](C)c1onc(-c2cccnc2)c1C(=O)O	25µM*
CCCn1nc(C(=O)N(C)C(C)c2ccc(F)c(F)c2)c2ccccc2c1=O (centres undefined)	i
COc1ccc(C(=O)N2CC[C@@H](CC(=O)O)[C@@H](CCN3CCC(C(N)=O)CC3)C2)cc1	i
O=C(CCNC(=O)N1CCn2c1nc1ccccc12)NC1CC1	i
Cn1c(=O)oc2cc(NC(=O)Nc3ccc(F)c(Cl)c3)ccc21	i
CCOc1ccc(Nc2nc(-c3ccccc3)no2)cc1	i
CCCCCCNCCN1CCOCC1	i
CC(C)C(=O)NCc1ccc(-c2nc3ccccc3s2)cc1	i
CC(NC(=O)CSCC(N)=O)c1ccc(Cl)s1 (centres undefined)	i
O=C(CC[C@@H]1CNC(=O)[C@@H]2C[C@H](NC(=O)Nc3ccccc3)CN12)NCc1ccccc1	i
Cc1ccccc1/C=C/c1ccc2ccccc2n1	i
